About 83,000 compounds went through this panel and 20% of them were active in at least one assay; those are over-represented in the sample as a whole.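 Growth was measured after 48 h exposure to one concentration of compound in 96-well plates. Values under 10 count as active.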 A number with no mark means an inactive call. Activity calls are given as the source filed them.
These compounds were tested on COLO 205 colon (assay: NCI-60 one-dose screen, 48 h (100 = growth as untreated, 0 = no growth, -100 = all killed)). Settings: 10 µM unless noted.
`CCOc1cc(/C=N\NC(=O)N/N=C/c2ccc(O)c(OCC)c2)ccc1O` was tested, and the growth was 42.7%. Compound `Cc1ccc(C2=C/C(=C/c3ccc(Br)cc3)C(=O)N2CCc2ccc(S(N)(=O)=O)cc2)cc1` has a growth of 115%. `Clc1ccc(N2CCN(CCCN3CCN(c4cccc(Cl)c4)CC3)CC2)cc1` gave a growth of 42.3%. Compound `CC(C)OC(=O)Nc1cc(F)ccc1F` has a growth of 105%. `C[C@H]1[C@H](C)CC[C@]2(C(=O)N3CCN(C)CC3)CC[C@]3(C)C(=CC[C@@H]4[C@@]5(C)C/C(=C/c6ccco6)C(=O)C(C)(C)[C@@H]5CC[C@]43C)[C@H]12` showed a growth of 40.4% [100 µM]. With `CC(C)C1=NOC(=O)C1=Cc1cn(-c2ccccc2)nc1-c1ccc(Br)cc1` the growth was 97.8%. Compound `C=C(CN=[N+]=[N-])[C@@H]1CC[C@]2(C)[C@H](CC[C@@H]3[C@H]4[C@H]5OC(=O)[C@@]4(CCC5(C)C)CC[C@]32C)[C@@]1(C)CCC#N` has a growth of 100% [100 µM]. In the case of `Nn1c(Nc2ccc(S(=O)(=O)Nc3ncccn3)cc2)nnc(/C=C/c2c(O)ccc3ccccc23)c1=O`, the growth is reported as 103%. With `Nc1cc(NN=C(c2ccc(O)cc2)c2ccc(O)cc2)c([N+](=O)[O-])cc1[N+](=O)[O-]` the growth was -52.8% (active). With `CSc1nc2c(c(=O)n1C)C1(C(=O)N(Cc3ccccc3)c3ccccc31)c1c(nc(SC)n(C)c1=O)N2` the growth was 105%. With `NNC(=O)c1ccc(C(=O)NN)cc1` the growth was 138%. Work on `COc1cc(Cl)cc(-c2nn(C(=O)NS(=O)(=O)c3ccccc3)cc2-c2ccncc2)c1` yielded a growth of 69.7%. In the case of `CCN(CC)CC(C)Nc1ccc(C)c2sc3ccccc3c(=O)c12` (stereo not drawn), the growth is reported as 37.9%. In the case of `COc1ccc2c3ccnc(C(F)(F)F)c3n(CCCCN)c2c1`, the growth is reported as 10.7%. With `COc1ccc(C2CC(c3cc(OC)c(OC)c(OC)c3)=NN2C(C)=O)cc1OCC(=O)Nc1nc2ccc(C(F)(F)F)cc2s1` (stereo not drawn) the growth was 85%. In the case of `COC(=O)C(=Cc1ccccc1[N+](=O)[O-])C(=O)OC`, the growth is reported as 38%. `C=CCCCCOc1ccccc1-c1cnc(OCCCCC=C)n1C` was tested, and the growth was 46%. With `O=C(O)c1cccc(CN2CCN(c3cc4c(cc3F)c(=O)c(C(=O)O)cn4C3CC3)CC2)c1O` the growth was 103%. In the case of `Cc1cc(C)c(O)c(CNCCCCCCNCc2cc(C)cc(C)c2O)c1`, the growth is reported as -72.8% (active). `Cc1cnc(N)nc1OCC(C)(C)CNC(=O)c1cccc(-c2ccc(S(=O)(=O)Nc3ccc4c(c3)N(C(=O)C3CC3)CCC4)cc2)c1` showed a growth of 55.5%. Compound `CCOc1cc(NC(=O)c2ccccc2)c(OCC)cc1N` has a growth of 116%. With `CCN(CC)c1ccc(/C=C/c2ccc3cc(C)ccc3[n+]2CC)cc1` the growth was -21.7% (active). Work on `O=C1COCCN1c1ccc(NCc2cn(Cc3ccccc3)c3ccccc23)cc1` yielded a growth of 28.8%. `c1nc(N2CCOCC2)c2[nH]ccc2n1` gave a growth of 113%. In the case of `O=C(Nc1cccc2cccnc12)c1cc(C(=O)c2ccc(Cl)cc2)n2ccc(-c3ccncc3)cc12`, the growth is reported as 111%. Work on `COc1cc2c(c(OC)c1)C1c3cc(OC)ccc3NC(=O)N1CC2` (stereo not drawn) yielded a growth of 80.5%. For `CC[C@]1(O)CC2CN(CCc3c([nH]c4ccccc34)[C@@](C(=O)OC)(c3cc4c(cc3OC)N(C=O)[C@H]3[C@@](O)(C(=O)OC)[C@H](OC(C)=O)[C@]5(CC)C=CCN6CC[C@]43[C@@H]65)C2)C1` (stereo partly drawn), the growth was -61.1% (active). With `CC(C)C1=NOC(=O)C1=Cc1cn(-c2ccco2)nc1-c1ccccc1` the growth was 103%. `COC(=O)[C@H](CC(C)C)NC(=O)NC(=O)NC(=O)CI` was tested, and the growth was -31.4% (active). With `O=C1NC(=O)C(Cc2ccc(OCc3ccc(-c4cc(F)c(F)c(F)c4)cc3)cc2)S1` (stereo not drawn) the growth was 97.6%. For `NC(=O)CC1C=CCC1` (stereo not drawn), the growth was 114%. With `CC(C)C1=NOC(=O)C1=Cc1cn(-c2ccccc2)nc1-c1ccccc1` the growth was 110%. With `COc1ccc2c(c1)c(-c1noc(C(=O)c3cn(C)c4ncc(Br)cc34)n1)cn2C` the growth was 68.4%. For `C#C[C@]1(O)CC[C@H]2[C@@H]3CC=C4c5nc(Nc6ccccn6)sc5CC[C@]4(C)[C@H]3CC[C@@]21C`, the growth was 35%. `O=C1CN(Cc2ccc(C(=O)NO)cc2)C(=O)[C@@H](Cc2ccccc2)N1` showed a growth of 114%. In the case of `COC(=O)[C@]1(C)CC[C@]2(C)CC[C@]3(C)C(=CC(=O)[C@@H]4[C@@]5(C)CCC(=O)NC(C)(C)[C@@H]5CC[C@]43C)[C@@H]2C1`, the growth is reported as -51.2% [100 µM] (active). With `O=C(CSc1nc2ccc([N+](=O)[O-])cc2[nH]1)Nc1cccc(Cl)c1` the growth was 26.4%. With `CCn1cc(-c2ccnc(NCCNS(=O)(=O)c3cccc4ccccc34)c2)c(-c2cccc(O)c2)n1` the growth was 112%.

From PubChem BioAssay (NCI)
